The text below walks through data of PubChem BioAssay (EPA / NIEHS).

Active and inactive are the calls of the source. The calls were made as follows: active = hit-call score of the fitted dose curve at least 0.9, where 1 is the maximum; inactive = score below 0.9.

Read-out in the first assay: Cyclin D2 (CCND2), CCND2 (gene 894)
Description: LTEA_HepaRG_CCND2: Life Technologies and Expression Analysis (LTEA) Assay for Cyclin D2 (CCND2) using HepaRG (AID 2283449).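 Also: CCND2 transcript measured by TaqMan qRT-PCR and normalised to three housekeeping genes.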 The note with it: mRNA level, 48 h; actives raise or lower the signal. The procedure, abridged:
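Differentiated human HepaRG cells were exposed for 48 h in serum-free induction medium to eight half-log concentrations topping at 100 uM (0.5% DMSO vehicle). CCND2 mRNA was quantified by TaqMan qRT-PCR, normalised to ACTB, GAPDH and POLR2A, and fitted bidirectionally against DMSO.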
In the case of `CCCCCCCCCC[N+](C)(C)[O-]`, the outcome was inactive.

With `CCOCCOCCO`, the compound was classed as inactive.

In the case of `O=C1CCCCC1`, the call was inactive.

As to `COC(=O)CCCC(=O)OC`, the compound was called inactive.

As for `Nc1nc(=S)c2[nH]cnc2[nH]1`, the call was inactive.

For the compound `Oc1ccc(O)cc1`, the outcome was inactive.

On to `CC(C)c1cccc(C(C)C)c1NC(=O)NS(=O)(=O)c1cc(C(C)(C)O)co1`, for which the result was inactive.

On to `CCCCCCCCCCCCCCOS(=O)(=O)O`, for which the call was inactive.

`S=c1[nH]c2ccccc2s1`: the call was inactive.

Turning to `NC1CCCCC1`, the result was inactive.

For `Cn1cnc2c1c(=O)[nH]c(=O)n2C`, the compound was classed as inactive.

For `Cc1cc(SC2=C(O)C[C@@](CCc3ccc(N)cc3)(C(C)C)OC2=O)c(C(C)(C)C)cc1CO`, the outcome was inactive.

Turning to `CN(C)CCCN1c2ccccc2Sc2ccc(Cl)cc21`, the result was inactive.

Regarding `CC(=O)CC(c1ccccc1)c1c(O)c2ccccc2oc1=O` (stereo not given), the outcome was inactive.

`NC=O`: the compound was classed as inactive.

As for `CC(=O)S[C@H](C(=O)N[C@H]1Cc2ccccc2[C@H]2CCC[C@@H](C(=O)O)N2C1=O)C(C)C`, the result was inactive.

For `COc1ccc(C(=O)Nc2nc3ccccc3c(NCc3ccccc3)c2C#N)cc1`, the call was inactive.

Regarding `CCCCC(CC)CO` (stereo not given), the half-maximal activity concentration (AC50) (usually the midpoint of the concentration-response curve, whichever way the signal moves) was 59.8 µM (active).

With `CC(=O)OC1CC(C)OC(C)O1` (stereo not given), the compound was called inactive.

Regarding `C=CCc1ccc(OC)c(OC)c1`, the outcome was inactive.

On to `CCCCc1nc2cccnc2n1Cc1ccc(-c2ccccc2-c2nnn[nH]2)cc1`, for which the result was inactive.

Consider `C=CCCCCCCCCCCCC`, for which the compound was classed as inactive.

Take `CCc1cc(C2=C(C(=O)O)N(c3ccccc3C(F)(F)F)S(=O)(=O)c3ccccc32)cc2c1OCO2`: the compound was called inactive.

Regarding `CCCCCCCCCCCCCCCCO`, the outcome was inactive.

Consider `CCCC[C@H]1CN(CC2CCOCC2)C(=O)OC12CCN(C1(C)CCN(C(=O)c3c(C)ncnc3C)CC1)CC2`, for which the call was inactive.

In the case of `Nc1nc(Cl)nc2c1ncn2[C@H]1C[C@H](O)[C@@H](CO)O1`, the result was inactive.

As to `O=C1OC(c2ccc(O)cc2)(c2ccc(O)cc2)c2ccccc21`, the compound was classed as inactive.

As for `CC(C)COC(=O)CCCCC(=O)OCC(C)C`, the call was inactive.

With `O=C1c2c(O)cccc2Cc2cccc(O)c21`, the result was inactive.

With `CS(=O)(=O)c1ccc([C@@H](C[C@H]2CCC(=O)C2)C(=O)Nc2cnccn2)cc1Cl`, the half-maximal activity concentration (AC50) was 2.19 µM (active).

Read-out in the next assay: Cyclin Dependent Kinase Inhibitor 1A (CDKN1A), CDKN1A (gene 1026)
The experiment in a line: LTEA_HepaRG_CDKN1A: Life Technologies and Expression Analysis (LTEA) Assay for Cyclin Dependent Kinase Inhibitor 1A (CDKN1A) using HepaRG (AID 2283450). The following applies: mRNA level, 48 h; actives raise or lower the signal. The procedure, abridged: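 Expression quantified by Fluidigm qRT-PCR with ACTB, GAPDH and POLR2A normalization, fitted bidirectionally against 0.5% DMSO. Cells: HepaRG, plated 48 h then treated 48 h in serum-free induction medium, top concentration 100 uM with half-log dilutions.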
`CCCCCCCCCC[N+](C)(C)[O-]`: the outcome was inactive.

Consider `CCOCCOCCO`, for which the outcome was inactive.

In the case of `O=C1CCCCC1`, the result was inactive.

With `COC(=O)CCCC(=O)OC`, the result was inactive.

In the case of `Nc1nc(=S)c2[nH]cnc2[nH]1`, the AC50 was 6.05 µM (active).

Take `Oc1ccc(O)cc1`: the outcome was inactive.

Turning to `CC(C)c1cccc(C(C)C)c1NC(=O)NS(=O)(=O)c1cc(C(C)(C)O)co1`, the compound was called inactive.

With `CCCCCCCCCCCCCCOS(=O)(=O)O`, the call was inactive.

In the case of `S=c1[nH]c2ccccc2s1`, the result was inactive.

With `NC1CCCCC1`, the compound was called inactive.

As to `Cn1cnc2c1c(=O)[nH]c(=O)n2C`, the outcome was inactive.

Take `Cc1cc(SC2=C(O)C[C@@](CCc3ccc(N)cc3)(C(C)C)OC2=O)c(C(C)(C)C)cc1CO`: the compound was called inactive.

As to `CN(C)CCCN1c2ccccc2Sc2ccc(Cl)cc21`, the AC50 is 50 µM (active).

With `CC(=O)CC(c1ccccc1)c1c(O)c2ccccc2oc1=O` (stereo not given), the compound was called inactive.

With `NC=O`, the compound was called inactive.

`CC(=O)S[C@H](C(=O)N[C@H]1Cc2ccccc2[C@H]2CCC[C@@H](C(=O)O)N2C1=O)C(C)C`: the compound was classed as inactive.

`COc1ccc(C(=O)Nc2nc3ccccc3c(NCc3ccccc3)c2C#N)cc1`: the AC50 was 26.3 µM (active).

As for `CCCCC(CC)CO` (stereo not given), the call was inactive.

As for `CC(=O)OC1CC(C)OC(C)O1` (stereo not given), the result was inactive.

As to `C=CCc1ccc(OC)c(OC)c1`, the compound was called inactive.

`CCCCc1nc2cccnc2n1Cc1ccc(-c2ccccc2-c2nnn[nH]2)cc1`: the result was inactive.

Take `C=CCCCCCCCCCCCC`: the outcome was inactive.

In the case of `CCc1cc(C2=C(C(=O)O)N(c3ccccc3C(F)(F)F)S(=O)(=O)c3ccccc32)cc2c1OCO2`, the compound was called inactive.

`CCCCCCCCCCCCCCCCO`: the compound was called inactive.

For `CCCC[C@H]1CN(CC2CCOCC2)C(=O)OC12CCN(C1(C)CCN(C(=O)c3c(C)ncnc3C)CC1)CC2`, the call was inactive.

As for `Nc1nc(Cl)nc2c1ncn2[C@H]1C[C@H](O)[C@@H](CO)O1`, the AC50 was 0.168 µM (active).

As for `O=C1OC(c2ccc(O)cc2)(c2ccc(O)cc2)c2ccccc21`, the result was inactive.

As for `CC(C)COC(=O)CCCCC(=O)OCC(C)C`, the compound was classed as inactive.

`O=C1c2c(O)cccc2Cc2cccc(O)c21`: the call was inactive.

Regarding `CS(=O)(=O)c1ccc([C@@H](C[C@H]2CCC(=O)C2)C(=O)Nc2cnccn2)cc1Cl`, the compound was classed as inactive.
